Results reported in PubChem BioAssay (NCI).
The panel holds about 83,000 compounds, 20% with a hit somewhere; the sample as a whole holds those more often.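 96-well plates, one dose, 48 hours. Percent growth reported; active if below 10.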 The source made the active and inactive calls.

Legend:
Assay in all cases: NCI-60 one-dose screen, 48 h (100 = growth as untreated, 0 = no growth, -100 = all killed)
Settings in all cases: 10 µM unless noted
[1] = tested on: HCT-15 colon
[2] = tested on: HT29 colon
[3] = tested on: SNB-75 CNS
[4] = tested on: SNB-19 CNS
[5] = tested on: U251 CNS
[6] = tested on: PC-3 prostate
[7] = tested on: SK-MEL-5 melanoma
[8] = tested on: UACC-62 melanoma
[9] = tested on: LOX IMVI melanoma
[10] = tested on: SK-MEL-28 melanoma
[11] = tested on: SK-MEL-2 melanoma
[12] = tested on: EKVX NSCLC
[13] = tested on: SN12C renal
[14] = tested on: UO-31 renal
[15] = tested on: TK-10 renal
[16] = tested on: ACHN renal
[17] = tested on: A498 renal
[18] = tested on: CCRF-CEM leukemia
[19] = tested on: MOLT-4 leukemia

Measured: growth

OC(COc1ccccc1Cl)CN1CCN(c2ccc(Cl)cc2)CC1 (stereo not drawn)
inactive: [1] 90.5% | [2] 113% | [3] 83.3% | [4] 111% | [5] 99.5% | [6] 85.1% | [7] 104% | [8] 95.9% | [9] 104% | [10] 103% | [11] 126% | [12] 106% | [13] 106% | [14] 81.7% | [15] 117% | [16] 94.6% | [17] 78.6% | [18] 46% | [19] 95.3%

O=C(c1ccccc1)[C@H]1[C@@H]2CCCN2[C@]2(C(=O)Nc3ccc(F)cc32)[C@]12C(=O)Nc1ccccc12
inactive: [1] 86.9% | [2] 89.8% | [3] 83.2% | [4] 90.8% | [5] 80.5% | [6] 65.7% | [7] 83.6% | [8] 70.7% | [9] 91.3% | [10] 92.8% | [11] 83.1% | [12] 70.8% | [13] 92% | [14] 85.4% | [15] 113% | [16] 88.6% | [17] 89.7% | [18] 76.8% | [19] 59.5%

Cc1cccc[n+]1CCC[n+]1ccccc1C
inactive: [1] 96.7% | [2] 94.1% | [3] 103% | [4] 111% | [5] 101% | [6] 95.4% | [7] 101% | [8] 109% | [9] 96.9% | [10] 103% | [11] 100% | [12] 94.6% | [13] 101% | [14] 99% | [15] 88% | [16] 109% | [17] 109% | [18] 99.6% | [19] 86.1%

C[C@H]1C=C(C[C@@H](O)CC#CC#CCCCCC[C@@H](O)[C@H]2CCC(=O)O2)C(=O)O1
inactive: [1] 110% | [2] 99.1% | [3] 118% | [4] 102% | [5] 99.4% | [6] 111% | [7] 99.8% | [8] 95.1% | [9] 92.6% | [10] 123% | [11] 118% | [12] 96.7% | [13] 105% | [14] 81.2% | [15] 115% | [16] 103% | [17] 107% | [19] 114%

CNC(=O)NN
inactive: [1] 87.3% | [2] 107% | [3] 88.3% | [4] 105% | [5] 95.2% | [6] 93.4% | [7] 103% | [8] 104% | [9] 102% | [10] 112% | [11] 119% | [12] 91.5% | [13] 110% | [14] 71.7% | [15] 111% | [16] 88.9% | [17] 93.2% | [18] 65.8% | [19] 105%

C=C(C)[C@@H]1C/C=C(\COC(=O)[C@H](OC(C)=O)C(NC(=O)c2ccccc2)c2ccccc2)CC[C@H]2O[C@]2(C)CC/C=C(\C)CC1 (stereo partly drawn)
inactive: [1] 89% [5 µM] | [2] 62.8% [5 µM] | [3] 57.5% [5 µM] | [4] 80.2% [5 µM] | [5] 71.4% [5 µM] | [6] 32.1% [5 µM] | [7] 71.4% [5 µM] | [8] 62.3% [5 µM] | [9] 72.9% [5 µM] | [10] 77.1% [5 µM] | [11] 76.2% [5 µM] | [12] 64.5% [5 µM] | [13] 82.1% [5 µM] | [14] 51.9% [5 µM] | [15] 85.8% [5 µM] | [16] 86.8% [5 µM] | [17] 84.9% [5 µM] | [19] 17.6% [5 µM]
active: [18] -89.5% [5 µM]

Nc1nc2ccc(CNc3ccc(C(=O)NC(CC(=O)O)C(=O)O)cc3)cc2c(=O)[nH]1 (stereo not drawn)
inactive: [1] 39.8% | [2] 18.6% | [3] 70.4% | [4] 62.6% | [5] 49.5% | [6] 33.1% | [7] 30% | [8] 31.6% | [9] 19.5% | [10] 106% | [11] 51.9% | [12] 63.6% | [13] 41.3% | [14] 16.9% | [15] 82% | [16] 33.1% | [17] 93.1% | [18] 23.2% | [19] 30.4%

COc1ccc(/C(=C/c2cc(OC)c(OC)c(OC)c2)[N+](=O)[O-])cc1
active: [1] -41.3% | [2] -14.2% | [5] 5.34% | [8] -7.25% | [9] -80.3% | [10] 1.77% | [11] -13.2% | [13] 5.64% | [14] -69.1% | [15] -1.67% | [16] -74% | [18] -7.93% | [19] 0.326%
inactive: [3] 49.2% | [4] 55.2% | [6] 35.1% | [7] 70.7% | [12] 27.9% | [17] 87.4%

NN=C(c1ccc(Cl)cc1)c1ccc(Cl)cc1
inactive: [1] 90.4% | [2] 96.7% | [3] 96.3% | [4] 98.9% | [5] 102% | [6] 101% | [7] 107% | [8] 100% | [9] 77.1% | [10] 117% | [11] 121% | [12] 108% | [13] 105% | [14] 81.8% | [15] 110% | [16] 101% | [17] 96% | [18] 89.3% | [19] 97.8%

CN1CCN(Cn2nc(-c3cc(F)c(Cl)cc3Cl)n(/N=C/c3ccc(N(C)C)cc3)c2=S)CC1
inactive: [1] 100% | [2] 99.5% | [3] 78.7% | [4] 71.5% | [5] 95.2% | [6] 76.2% | [7] 79.7% | [8] 79.4% | [9] 79.9% | [10] 82.1% | [11] 90.2% | [12] 87.1% | [13] 102% | [14] 55.5% | [15] 90.2% | [16] 92.7% | [17] 78.8% | [18] 83.5% | [19] 99.1%

CCOc1ccc(NC(=O)Nc2cc(C(C)C)ccc2C)cc1
inactive: [1] 83.3% | [2] 85% | [3] 19.5% | [4] 79.5% | [5] 28.9% | [6] 69.3% | [7] 124% | [8] 80% | [9] 71.2% | [10] 68% | [11] 68.6% | [12] 96.1% | [13] 57.3% | [14] 15.2% | [15] 55% | [16] 20.6% | [17] 87.2% | [18] 44.4% | [19] 72.2%

CCCCNC(=O)Oc1ccc(/C(=C(/CC)Cc2ccccc2)c2ccc(OCCCN(C)C)cc2)cc1
inactive: [1] 57.7% | [2] 15.4% | [3] 75.5% | [4] 90.7% | [5] 68.9% | [6] 81.2% | [7] 84.5% | [8] 106% | [9] 59% | [10] 95.9% | [11] 86.8% | [12] 67.5% | [13] 82.8% | [14] 60.5% | [15] 91.9% | [16] 92.5% | [17] 76.2% | [18] 77.1% | [19] 63.4%

CC(C)(C)NCC(O)COc1c(Br)c(Br)c(Br)c2c1OC(C)(C)C2 (stereo not drawn)
active: [1] -66.9% | [2] -72.7% | [3] 5.77% | [4] -47.2% | [5] -92.4% | [6] -90.2% | [7] -97% | [8] -79.8% | [9] -90.9% | [10] -83.7% | [11] -71.9% | [14] -81.8% | [15] -77.8% | [16] -60.1% | [17] -6.49% | [18] -62.5% | [19] -56.1%
inactive: [12] 50.1% | [13] 33.2%

Fc1cccc(F)c1C#Cc1ccc2cccnc2c1
inactive: [1] 74.9% | [2] 69% | [3] 97.8% | [4] 91.3% | [5] 80.6% | [6] 86.1% | [7] 71.9% | [8] 71.3% | [9] 86.9% | [10] 106% | [11] 84.4% | [12] 68.6% | [13] 88.3% | [14] 53.5% | [15] 88.4% | [16] 88.5% | [17] 99.7% | [18] 83.7% | [19] 71.6%

O=C(C[n+]1ccccc1Cl)c1ccc2c(c1)CCCC2
inactive: [1] 102% | [2] 79.7% | [3] 88.4% | [4] 108% | [5] 97.7% | [6] 87.3% | [7] 98.4% | [8] 106% | [9] 101% | [10] 105% | [11] 103% | [12] 78.9% | [13] 101% | [14] 93.6% | [15] 92.8% | [16] 105% | [17] 91.3% | [18] 90.6% | [19] 73.6%

CN1CCN(CC(O)COc2c(Br)c(Br)c(Br)c3c2OC(C)(C)C3)CC1 (stereo not drawn)
inactive: [1] 28.7% | [3] 90.7% | [4] 92.7% | [5] 56.4% | [6] 53% | [11] 38.5% | [12] 87.7% | [13] 92.5% | [15] 74.1% | [16] 77.9% | [17] 58.1% | [18] 15.6% | [19] 18.3%
active: [2] -12.8% | [7] -86% | [8] -59.5% | [9] 4.05% | [10] -89.2% | [14] -14.8%
